Bioassay records (PubChem BioAssay)
This is a sample that favours compounds with a hit; in the whole collection about 17% have one here.
HepG2 tox – qHTS for Inhibitors of TGF-b: Cytotox Counterscreen | AID 588856, 2011 | 410,000 tested, 0.76% active | Potency, µM (doses to about 46.1 µM), hits mostly cytotoxic | HepG2 CAGA-GFP viability, ATP luminescence, 18 h
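HepG2 CAGA-GFP cells (1000/well, DMEM with 1% FBS) received compound, then TGF-beta at 500 pg/mL final, and were incubated 18 hours at 37 degrees C. Viability was read by CellTiter-Glo luminescence. Media-only wells were set as complete cell-killing and DMSO as no toxicity.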
HT1080 IDH1KD tx – qHTS for induction of synthetic lethality in tumor cells producing 2HG: qHTS for the HT-1080-IDH1KD cell line; 360,000 tested, 2% active; Potency, µM (highest dose often 46.1 µM), hits mostly cytotoxic; HT-1080 IDH1 knockdown viability, ATP luminescence, 48 h; AID 686971, 2013
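Cytotoxicity counter-line: IDH1KD HT-1080, 48 h, CellTiter-Glo. Curves classed by r2, magnitude and activity.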
TDP1 cell noCPT – qHTS for Inhibitors of human tyrosyl-DNA phosphodiesterase 1 (TDP1): qHTS in cells in absence of CPT | DT40 Tdp1-/- hTDP1 cells, no CPT, ATP luminescence, 48 h | Potency, µM (titrated, usually from 46.2 µM), hits mostly inhibitors | 420,000 tested, 15% active | AID 686978, 2013; also: nearly all actives have a fitted effect of over 55% in size
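Growth kinetics read by CellTiter-Glo luminescence after ≥48 hr at 37 °C. Cells: DT40 Tdp1-/- stably carrying human TDP1, 400 per well, compound exposure in the absence of CPT (DMSO vehicle).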
TGFb inhibitor – qHTS for Inhibitors of TGF-b | Potency, µM (top dose mostly 46.1 µM), actives largely listed as inhibitors | HepG2 CAGA-GFP TGF-b/SMAD3 reporter, GFP fluorescence, 18 h; TGF-beta stimulated, 500 pg/mL final | 410,000 tested, 1.2% active; also: nearly all actives have a fitted effect of over 65% in size
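HEPG2 CAGA-GFP cells (1000/well, DMEM with 1% FBS) were pre-incubated 2 h at 37 degrees C, given compound by pin tool, then stimulated with TGF-beta at 500 pg/mL final for 18 h before per-cell GFP fluorescence imaging.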
TDP1 cell CPT – qHTS for Inhibitors of human tyrosyl-DNA phosphodiesterase 1 (TDP1): qHTS in cells in presence of CPT; Potency, µM (top dose mostly 46.2 µM), usual class: inhibitors; AID 686979, 2013; chicken DT40 Tdp1-/-;hTDP1 cells + 20 nM CPT, ATP luminescence, 48 h; 420,000 tested, 12% active; also: nearly all actives have a fitted effect of over 55% in size
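Cell growth measured by CellTiter-Glo luminescence after a minimum 48 h, 37 C compound exposure with 20 nM CPT in Tdp1-knockout DT40 cells stably expressing hTDP1, seeded 400/well; qHTS titration format.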
HT1080NT lethal – qHTS for induction of synthetic lethality in tumor cells producing 2HG: qHTS for the HT-1080-NT fibrosarcoma cell line; AID 686970, 2013; Potency, µM (doses to about 46.1 µM), actives largely listed as cytotoxic; HT-1080-NT fibrosarcoma viability, CellTiter-Glo ATP luminescence, 48 h; 360,000 tested, 1.6% active;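 also: NT is the 2HG producing partner of a matched IDH1 knockdown line; nearly all actives have a fitted effect of over 55% in size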
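Toxicity toward the 2HG-producing NT line was scored as %Activity, normalised to DMSO and no-cell wells, from CellTiter-Glo luminescence after 48 hours' treatment.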
Hits are given with their value; – = inactive; ? = inconclusive; · = no result shown; ! = a repeat was not active. Calls follow the shape of the dose curve; as a rule, active = well fitted curve in the direction sought with a large enough effect; inconclusive = small, poorly fitted or top-dose-only effect, or another doubt; inactive = no such curve, though single readings can be large; an effect the other way counts as inactive or inconclusive.

SMILES	HepG2 tox	HT1080 IDH1KD tx	TDP1 cell noCPT	TGFb inhibitor	TDP1 cell CPT	HT1080NT lethal
CC(C)c1ccc(-n2nnnc2SCc2nc(N)nc(N)n2)cc1	–	–	?	–	?	–
CCOC(=O)Cc1c(C)nc2c(-c3ccccc3)c(-c3ccccc3)[nH]n2c1=O	–	?	16µM	–	?	?
O=C1C2C3C=CC(CC3)C2C(=O)N1c1ccccc1 (configuration not stated)	–	–	?	–	–	–
Cc1ccc(C2(C)NC(=O)N(CC(=O)NC(=O)NC(C)C)C2=O)cc1 (configuration not stated)	–	–	–	–	–	–
CSc1ccc(/C=C2/C(=N)N3N=C(CC(=O)N4CCCC4)SC3=NC2=O)cc1	–	–	–	–	–	–
CCOc1cc(-c2sc(Nc3ccccc3)n[n+]2C)ccc1OC	–	–	–	–	?	–
COc1ccc(S[C@@H](CCN2CC[C@H](O)CCC2=O)c2ccccc2)cc1	–	–	?	?	?	–
CCOC(=O)c1oc2ccc(S(=O)(=O)Nc3ccc4c(c3)n(C)c(=O)n4C)cc2c1C	–	–	21µM	–	?	–
COc1ccc(C(O)c2ncc(-c3ccccc3OC)[nH]2)cc1F (configuration not stated)	–	–	–	–	–	–
CCN1CCN(c2c(/C=C3\SC(=S)N(Cc4ccco4)C3=O)c(C)c(C#N)c(=O)n2C)CC1	–	?	15µM	–	?	16µM
COc1ccc(C2CCCCC2SCC(=O)O)cc1OC (configuration not stated)	–	–	–	–	–	–
CCCC(=O)NCC(c1ccc2c(c1)OCO2)N1CCOCC1 (configuration not stated)	–	·	–	–	–	·
C[C@H]1CN([C@@H](C)CO)C(=O)Cc2cc(NC(=O)CCN3CCOCC3)ccc2O[C@@H]1CN(C)Cc1ccc(Oc2ccccc2)cc1	–	–	23.1µM	?	23.1µM	–
CC1=C(C(=O)N2CCCCCC2)CC(CC(=O)NCCCN(C)C)C(=O)N1Cc1ccc(F)cc1 (configuration not stated)	·	–	–	·	–	–
COc1ccc(Cl)cc1C(=O)NC(=S)Nc1cc(-c2nc3ccccc3[nH]2)ccc1C	–	?	15µM	–	?	–
O=S(=O)(c1ccc(NC(=S)Nc2ccccc2)cc1)N1CCOCC1	–	–	–	–	–	–
CCN(CC)CCn1c(=O)n(-c2ccc(Cl)cc2)c(=O)c2c3c(sc21)CN(C)CC3	–	–	20.6µM	–	29.1µM	–
CC(=O)NC(CC(=O)Nc1nc(-c2ccc(N(C)S(C)(=O)=O)cc2)cs1)c1ccccc1 (configuration not stated)	–	–	16.4µM	–	20.6µM	–
COc1cc(S(=O)(=O)Nc2ccc(C)cc2)ccc1N=Cc1c(C)[nH]n(-c2ccccc2)c1=O	–	–	?	–	9.2µM	–
Cc1ccc2[nH]c(=O)c(CN(Cc3ccco3)Cc3nnnn3Cc3ccccc3)cc2c1	–	·	16µM	–	?	·
CC(C)Oc1cccc(C(=O)NC(=S)Nc2ccc(N3CCN(C)CC3)cc2)c1	–	–	?	–	?	–
CCOc1ccc(CN(C)C(=O)[C@H](C)NC(=O)c2ccco2)cc1OC	–	–	–	–	–	–
O=C(Nc1ccc(Cl)cc1)NC1CCCC1Cc1ccco1 (configuration not stated)	–	?	?	?	–	–
Fc1ccc(-c2cc3nc4c(c(N5CCOCC5)n3n2)CCCC4)cc1	–	?	16µM	?	18µM	?
O=C(CC1C(=O)N(c2ccc(F)cc2)C(=O)N1Cc1ccc2c(c1)OCO2)Nc1ccc(Cl)cc1 (configuration not stated)	–	·	20.6µM	–	?	·
SMILES	HepG2 tox	HT1080 IDH1KD tx	TDP1 cell noCPT	TGFb inhibitor	TDP1 cell CPT	HT1080NT lethal
CCOC(=O)c1ccc(N2C(=O)C3C(/C=C/c4ccccc4)OC4(C(=O)c5ccccc5C4=O)C3C2=O)cc1 (configuration not stated)	–	–	?	–	–	–
CC(C)n1ncc2c(C(=O)NCCOc3ccccc3F)cc(C3CC3)nc21	–	–	3.26µM	?	11.6µM	–
CC1=C(C(=O)Nc2ccccc2C(=O)NCCCOC(C)C)SCCO1	–	–	–	–	–	–
O=c1[nH]c2ccc(NCc3ccc(-c4ccccc4F)o3)cc2[nH]1	–	·	18µM	–	23µM	·
COc1ccc(C2=NO[C@@H]3C(=O)N(c4cccc(C)c4C)C(=O)[C@H]23)cc1OC	–	–	–	–	–	–
COc1ccc2[nH]cc(CCNc3ncncc3-c3ccccc3C(F)(F)F)c2c1	·	·	?	·	16µM	·
Nc1nn2c(-c3ccccc3)cc(=O)[nH]c2c1N=Nc1ccc(Br)cc1	–	–	16µM	–	?	–
Cc1ccc(-n2c3c(cc(-c4nc(-c5ccc(Cl)cc5)cs4)c2=O)C(=O)CC(C)(C)C3)cc1	–	·	–	–	–	·
CCCN(C(=O)C(=O)Nc1ccc2nc3n(c(=O)c2c1)CCCCC3)c1ccc(OCC)cc1	–	–	13µM	–	13µM	–
COc1cccc2cc(C(=O)N3CCc4ccccc4C3)c(=O)oc12	–	–	–	–	–	–
O=c1[nH]c2ccc(NCc3ccc(-c4ccccc4)o3)cc2[nH]1	–	·	–	–	–	·
CCOc1cc(-n2cnnn2)c(OCC)cc1NC(=O)c1cnccn1	–	–	–	–	–	–
Cc1noc(C)c1-c1nccc(N2CCNCC2)n1	·	·	–	·	–	·
COc1ccc2nc(SCC(=O)N(C)CC(=O)Nc3ccc(F)cc3)[nH]c2c1	–	–	–	–	–	–
O=C1c2ccccc2N2C(=O)c3ccccc3[C@H]2N1c1ccccc1	–	–	18µM	–	16µM	–
Cc1ccc(C2=Nc3ccccc3N=C(c3ccc(F)cc3)C2)c(O)c1	–	·	?	–	–	·
COC(=O)c1ccc2c(=O)n(CCCCCC(=O)NC(C)C)c(=O)[nH]c2c1	–	–	21µM	25µM!	?	–
COc1cc(/C=C2/SC(=S)N(CCC(=O)N3CCN(C)CC3)C2=O)cc(OC)c1OC	–	–	23µM	–	?	–
CCN(C(=O)c1cccnc1SC)C12CC3CC(CC(C3)C1)C2	–	?	20.6µM	–	?	–
COC(=O)c1ccccc1CCC(C)=O	–	–	16.4µM	?	?	–
